Source: ChEMBL document CHEMBL3988442, “University of Dundee, Small-Polar-MMV Screening Library” (2021)
In all, about 48,000 compounds went through this assay and about 13,000 (27%) showed an effect of 50% or more. The list shows a part of the results.

Test system: Wolbachia pipientis
Experiment: Anti-Wolbachia Cell-Based Screen
Type: functional
Design: scale not given: in the data most compounds retested in dose-response had high values
Details: 5 µM

| Compound | Percent Effect [%] |
| --- | --- |
| Cc1ccnc(NC(=O)c2cc(C)oc2C)c1 | 11.88 |
| CCc1cnc(C)nc1NCC(O)CN1CCCCCC1 (stereo unspecified) | -1.473 |
| Cc1nn(CCC#N)c(C)c1CCC(=O)N(C(C)C)C1CC1 | -0.4171 |
| CC(=O)N[C@H]1CCN(c2nc(C)nc3c2c(C)nn3C)C1 | -0.02014 |
| CN(Cc1ccccc1)C1(C(=O)NC(CO)CO)Cc2ccccc2C1 | 2.959 |
| CC(C)Nc1nc2c(cc1C(=O)NCC1CC1)CCN(S(C)(=O)=O)CC2.O=C(O)C(F)(F)F | 8.623 |
| Cc1nc(CN(C)C2CCN(Cc3cccc(F)c3)C2)no1 (stereo unspecified) | 130.9 |
| c1cc(-c2nnn3c2COC(CNCC2CCOCC2)C3)ccn1 (stereo unspecified) | -54.53 |
| Cc1ncc2c(n1)C1(CCN(C(=O)C(C)C)CC1)OCC2.Cl | 141.2 |
| COc1ccc(S(=O)(=O)N2CCC(S(C)(=O)=O)CC2)cc1C | -19.61 |
| CCn1c(CN(C)CC(=O)N(C)C)nc2c(F)cccc21 | -12.46 |
| Cc1nn(C)c(C)c1CN(C)C1CCN(c2ncnc3[nH]cnc23)CC1 | 0.8279 |
| O=C(O)[C@@H]1OCC(=O)N(Cc2cccc(Cl)c2)[C@@H]1c1ccccc1 | 105.3 |
| Cc1nc(C2CCCN2Cc2cc(Cl)c3c(c2)OCCCO3)no1 (stereo unspecified) | -4.62 |
| O=C(NCCCc1cccs1)N1CCCCC1CCO (stereo unspecified) | -11.71 |
| COc1cccc(-n2nnc(C(=O)N3CCCC3)c2C)c1 | -5.233 |
| Cc1cc(C)n(C2CCCN(C(=O)c3ccc(NC4CC4)nc3)C2)n1 (stereo unspecified) | -9.75 |
| Cn1cnc2c1CCN(CCS(=O)(=O)c1ccccc1)C2 | 2.795 |
| c1ccc(CN2CCN(Cc3cnc(C4CCCCO4)nc3)CC2)cc1 (stereo unspecified) | 181.4 |
| O=C(CN1CCS(=O)(=O)CC1)NCc1ccccc1F | -2.021 |
| O=C(c1cccnc1)N1C[C@@H]2CC[C@H](C1)N(Cc1cccc(Cl)c1F)C2 | -33.46 |
| Cn1cc(CN2CCN(Cc3nccn3C)CC2)cn1 | -17.17 |
| Cc1cccc(N2CCN(CCC(=O)NCc3cccnc3)CC2)c1 | 6.039 |
| Cc1cc(NC(N)=O)ccc1C(=O)N(C)C | 10.57 |
| O=c1cc(Cn2cncn2)nc2n1CCCN(Cc1ccco1)C2 | -4.032 |
| Cc1ccc(C(O)CNC(=O)CCCc2ccccn2)o1 (stereo unspecified) | -12.57 |

| Compound | Percent Effect [%] |
| --- | --- |
| CC[C@H]1CN(S(=O)(=O)c2ccc(OC)cc2)CC[C@H]1CC(=O)O | 6.997 |
| CCc1cnc(C)nc1N(C)CCCc1cnn(C)c1 | 93.68 |
| CCNC(=O)N1C[C@@H]2OCC(=O)N(C)[C@@H]2C1 | -7.352 |
| CCC(NCc1ccccc1)c1ccccc1OCC(=O)NC (stereo unspecified) | -0.2413 |
| CCNC(=O)[C@@H]1C[C@@H](NC(=O)c2cc(C)on2)CN1Cc1ccccn1 | 121.6 |
| O=C(O)C(F)(F)F.O=C(O)C(F)(F)F.c1ccc(CN2CCC3(CC2)CN(c2ccccn2)CCO3)nc1 | 2.249 |
| CN(C)C(=O)N1Cc2nnn(C)c2C(COCC2CC2)C1 (stereo unspecified) | 7.957 |
| O=C(CC1CCN(c2ncnc3cccc(F)c23)CC1)N1CCCC1 | 7.525 |
| N#Cc1ccccc1C(=O)N1C[C@@H](CN2CCCCCC2)[C@@H](CO)C1 | -2.218 |
| CCn1cc(CN2CCC(c3[nH]ncc3S(C)(=O)=O)C2)cn1 (stereo unspecified) | 105.5 |
| CC(C)N1CCCC(C(=O)N2CCc3c(nc(CC4CC4)[nH]c3=O)C2)C1 (stereo unspecified) | 6.947 |
| Cn1cnnc1C1CCCN(C(=O)c2n[nH]c3ccccc23)C1 (stereo unspecified) | 7.957 |
| O=S(=O)(NCCC(O)c1cccs1)c1ccccc1Cl (stereo unspecified) | 10.54 |
| O=C(CCCc1nc(C2CC2)no1)N1CCCC(c2ccn[nH]2)C1 (stereo unspecified) | -3.493 |
| COCCn1ccnc1C1CCN(C(=O)C(O)c2ccc(F)cc2)CC1 (stereo unspecified) | -18.13 |
| Cc1c(C(=O)NC2(C#N)CCSC2)nnn1-c1ccccc1Cl (stereo unspecified) | 1.619 |
| Cc1ccc(C(C)NC(=O)CNCCn2cccn2)cc1C (stereo unspecified) | 67.97 |
| CCNC(=O)C1CCN(c2nc(-c3ccco3)nc3c2CCNCC3)C1 (stereo unspecified) | 5.847 |
| COCc1ncn2c1CN(C(=O)c1ccco1)CC2 | 113.2 |
| Br.COc1ccc(OCCc2cc(C3CCN(CC(C)C)C3)n[nH]2)cc1 (stereo unspecified) | 140.6 |
| CCS(=O)(=O)N1CCC2(CC1)COC(COc1cccnc1)C2.O=C(O)C(F)(F)F (stereo unspecified) | 0.5823 |
| Cn1nc(C2CN(S(C)(=O)=O)C2)c2nccnc21 | 134.2 |
| O=C(NCCNC(=O)C1CCCCC1)NCCn1cccc1 | 0.3641 |
| COc1nc2c(cc1C(=O)N1CCCOC(Cn3cccn3)C1)CCC2 (stereo unspecified) | 0.1052 |
| O=C(O)C(F)(F)F.c1csc(CN2CCCn3cnc(COCC4CC4)c3C2)n1 | -1.239 |
| CCC(=O)Nc1cc(Br)cn(C)c1=O | 3.06 |

| Compound | Percent Effect [%] |
| --- | --- |
| CCN(C)C(=O)c1ncn2c(C3CCN(S(C)(=O)=O)CC3)ccnc12 | -14.84 |
| CCc1nc2c(c(NCc3cc(-c4cccnc4)no3)n1)CCNCC2 | 11.03 |
| Cc1nc(N2CCOCC2)sc1C(=O)NCC(C)(C)N1CCCCC1 | 59.39 |
| CCN(CC(=O)NC)C(=O)Cc1csc(C(C)C)n1 | -3.04 |
| Cl.Cl.O=C(NCc1cncc2c1CCN(CC1CCOC1)C2)c1ccno1 (stereo unspecified) | 2.196 |
| CS(=O)(=O)N1CCC(c2nnc(Cn3ccnc3)n2C2CC2)CC1 | -22.9 |
| Cc1nc(CN2CCC(N(C)Cc3nnc(C4CC4)n3C)C2)cs1 (stereo unspecified) | 109.7 |
| CC(C)Nc1ncccc1C(=O)NCc1ccnn1C | -5.174 |
| COc1ccccc1C(C)CC(=O)N1CCN(S(N)(=O)=O)CC1 (stereo unspecified) | 6.973 |
| CCn1cc(C(=O)N2CCCC(c3nccs3)C2)cn1 (stereo unspecified) | 107.1 |
| O=C(NCCC(=O)N1CCCc2ccccc21)c1c(F)cccc1F | 120 |
| CN(CCCc1nccn1C)C(=O)C1CCN(C(=O)C2CCC2)CC1 | 9.591 |
| CN(Cc1ccccn1)CC1CCCN1c1cccnn1 (stereo unspecified) | 130 |
| N#CC1(NC(=O)c2ccn(-c3ccccc3Cl)n2)CCSC1 (stereo unspecified) | -6.951 |
| COc1ccc(CC(=O)N2CCCC2Cn2cc(C)cn2)c(OC)c1 (stereo unspecified) | 126.4 |
| COCCn1cc(-c2cc(C(=O)N3CCCC3)c3ccccn23)nc1C | -3.651 |
| CN(C)C(=O)CCCS(=O)(=O)Cc1cc(Cl)c2c(c1)OCCO2 | 4.566 |
| OC[C@H]1CCN(Cc2ccc3ccccc3n2)C[C@@H]1O | -11.71 |
| Cc1cccc(-n2cc(C(=O)N3CCCC(n4cccn4)C3)nn2)c1 (stereo unspecified) | 4.017 |
| CN1CCN(C(=O)N2C[C@H]3CC[C@@H]2CN(Cc2ccccc2)C3)CC1 | -20.32 |
| CSCC(C)(O)CNC(=O)c1cccc(Cl)c1Cl (stereo unspecified) | -18.01 |
| CC(=O)N1CCCC2(CCN(c3nncs3)C2)C1 (stereo unspecified) | -12.49 |
| O=C(O)C(F)(F)F.O=C(c1c[nH]cn1)N1CCC(F)(F)C2(CCN(c3ncccn3)C2)C1 (stereo unspecified) | 7.042 |
| COc1c(CNCc2cccc(Cn3cccn3)c2)c(C)nn1C | 134.9 |
| O=C(O)c1ccccc1C1CCN(C2Cc3ccccc3C2)C1 (stereo unspecified) | 0.3893 |
| CC(C)Oc1cc(N2CCC(N3CCC(O)CC3)CC2)nc(N)n1 | 11.59 |

| Compound | Percent Effect [%] |
| --- | --- |
| COCCN1CCC2(CC1)CC(c1cccnc1)CO2.O=C(O)C(F)(F)F (stereo unspecified) | 117.3 |
| Cc1cc(C(=O)NC2CCc3c(ccc(=O)n3CC3CC3)C2)no1 (stereo unspecified) | 117.2 |
| COc1cccc(-c2nc(C)c(C(=O)NC(CO)CCSC)s2)c1 (stereo unspecified) | -11.86 |
| COc1ccc(CCN2CCCC(n3cncn3)C2)cc1 (stereo unspecified) | -2.484 |
| CCc1cc(C(=O)NCC2CCN(Cc3cccc(C#N)c3)C2)on1 (stereo unspecified) | 4.535 |
| CCN(CC)Cc1cn2c(n1)CN(C(=O)Cc1ccsc1)CC2.O=C(O)C(F)(F)F | 83.51 |
| CCN(CC)CCn1c(NC(=O)c2scnc2C)nc2ccccc21 | 105.9 |
| CCS(=O)(=O)NC1CCc2c(ccc(=O)n2CC2CC2)C1 (stereo unspecified) | 2.839 |
| COc1ccc(CCC(=O)N2CCCC2Cn2cc(C)cn2)cc1F (stereo unspecified) | -0.1438 |
| COc1ccc2c(c1)CC(NCCCn1nc(C)nc1C)CC2 (stereo unspecified) | 101 |
| COC(=O)c1ccc(N2CCN(C(=O)c3ccn(C)c(=O)c3)CC2)cc1 | 7.353 |
| Cc1nn(C(=O)c2cccnc2)c(C)c1C | 108.2 |
| c1ccc(CN2CCOC3(CCCN(c4nccs4)C3)C2)cc1 (stereo unspecified) | -0.1767 |
| Cc1nn(C)c2ncnc(N(C)CC3CCN(CC(C)C)C3)c12 (stereo unspecified) | -20.38 |
| COc1nc(C)c(C(=O)N2CCC(C(O)Cc3ccccc3)CC2)s1 (stereo unspecified) | 114.7 |
| Cc1ncncc1C(=O)N1CCCC(n2ccnc2C)C1 (stereo unspecified) | 90.56 |
| Cn1ccc(C(=O)NC2CCN(c3ncccn3)CC2)cc1=O | 3.49 |
| CN1CCCc2sc(C(=O)NC3CC3)nc21 | -6.027 |
| CC(Cn1cccn1)NC(=O)NCCCN1CCc2ccccc2C1 (stereo unspecified) | -5.201 |
| Cc1occc1C(=O)N1CCC2(CC1)CC(c1cccnc1)C(=O)N2C (stereo unspecified) | -9.568 |
| Cc1nc(C)n(CC2CCCN(Cc3ccc(C(N)=O)cc3)C2)n1 (stereo unspecified) | -2.004 |
| N#Cc1ccc(Cn2cncn2)c(F)c1 | -14.63 |
| O=C(Cc1ccc(O)cc1)N1CCCC(O)(CN2CCOCC2)CC1 (stereo unspecified) | 136.3 |
